# ADAM10 inh: inhibits human ADAM10; recombinant ADAM10, EDANS/DABCYL FRET peptide cleavage, 3 h; inhibition, % at 7 µM; 370,000 compounds, 0.62% hits; O14672;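 active = inhibition above a per-campaign cutoff equal to the mean of compounds falling between control-based bounds plus 3 SD, cut at about 20% in these data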;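 also: 0% = DMSO wells while the 100% control is not disclosed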
# PLC-gamma1 inh: inhibitors of human phospholipase C gamma1. purified PLC-gamma1, fluorogenic substrate, fluorescence. inhibition, % at 12.2 µM. 370,000 compounds, 0.84% hits
# ADAM17 inh: inhibits human ADAM17; 370,000 compounds, 0.83% hits; inhibition, % at 6.95 µM; recombinant ADAM17, EDANS/DABCYL FRET peptide cleavage; P78536;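 active = inhibition above the mean of compounds lying between control limits plus 3 SD, set per campaign, cut at about 8.5% in these data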;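 also: 0% = DMSO-only wells as the low control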
# Target sequence (P78536 215-824 limits assumed): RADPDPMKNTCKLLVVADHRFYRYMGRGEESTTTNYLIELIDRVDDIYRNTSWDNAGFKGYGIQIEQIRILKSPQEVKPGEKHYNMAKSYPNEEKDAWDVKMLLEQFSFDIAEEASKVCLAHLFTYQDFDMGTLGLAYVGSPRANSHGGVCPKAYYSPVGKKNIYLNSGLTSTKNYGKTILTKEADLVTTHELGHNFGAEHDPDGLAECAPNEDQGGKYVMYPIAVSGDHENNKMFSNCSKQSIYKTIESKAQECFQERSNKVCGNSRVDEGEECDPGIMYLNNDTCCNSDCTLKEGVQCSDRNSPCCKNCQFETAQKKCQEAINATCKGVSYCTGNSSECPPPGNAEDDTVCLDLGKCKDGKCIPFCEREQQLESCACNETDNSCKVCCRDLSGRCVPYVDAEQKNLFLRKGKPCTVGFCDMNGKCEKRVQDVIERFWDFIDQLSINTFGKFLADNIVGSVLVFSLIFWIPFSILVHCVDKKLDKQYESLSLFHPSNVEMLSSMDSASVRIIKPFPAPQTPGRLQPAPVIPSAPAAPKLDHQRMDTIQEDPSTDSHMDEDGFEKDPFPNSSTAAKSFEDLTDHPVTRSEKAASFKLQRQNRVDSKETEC
# Rce1 inhib: inhibitors of yeast Ras-converting enzyme; Q03530; yeast membranes, quenched prenylated peptide cleavage fluorescence; calls only; 290,000 compounds, 0.27% hits;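 active = fall in fluorescence gain of 50% or more versus controls, with final raw signal at or below 3038400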;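 also: plate controls were neutral control wells for no effect and wells lacking membranes for full effect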
# PLC-beta3 inh: inhibitors of human phospholipase C beta3; Q01970; Purified PLC-beta3, fluorogenic substrate, fluorescence; inhibition, % at 12.2 µM; 370,000 compounds, 0.18% hits; AID 720704; in the data active = inhibition above about 11%;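 also: 0% = median of compound wells on plate and 100% = full blocker control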
# PLCgamma1 ctr: counter-screen for PLC-beta3 inhibitors: inhibitors of human PLC-gamma1; shares compounds with PLC-gamma1 inh; purified PLC-gamma1, fluorogenic substrate, fluorescence; inhibition, % at 12.3 µM; 3,300 compounds, 3.1% hits
# PLCbeta3 conf: human PLC-beta3 inhibition, confirmation; inhibition, % at 12.3 µM; 3,300 compounds, 1% hits; purified PLC-beta3, fluorogenic substrate fluorescence; shares compounds with PLC-gamma1 inh; AID 743261; in the data active = inhibition above about 11%
# Starred values were filed as active, the others as inactive; i = inactive; nt = no result given. In the library only some 2.1% were active in any assay of this set; here they are far more common. Rule as the data show it, unless noted: active = inhibition above about 9.5%; inactive = the rest.
SMILES,ADAM10 inh,PLC-gamma1 inh,ADAM17 inh,Rce1 inhib,PLC-beta3 inh,PLCgamma1 ctr,PLCbeta3 conf
N#CC(c1ccc(Cl)cc1)c1ccc(Cl)nn1 (stereo unspecified),7,8,4,i,12*,-4,-1
CC[C@H]1C=C[C@@H](C(=O)NS(=O)(=O)c2ccc(C)cc2)N(C(C)=O)C1,-24,41*,-5,nt,-15,38*,-15
COc1ccc(OCCN2CCC(C(=O)NC(C)c3cccc4ccccc34)CC2)cc1 (stereo unspecified),-5,1,-3,nt,3,nt,nt
CCn1cc(/C=C(\NC(=O)c2ccc(OC)c(OC)c2)C(=O)NCCCN2CCOCC2)c2ccccc21,7,1,-1,i,-7,nt,nt
COc1ccc(-c2ccccc2)cc1NC(=O)C1(C)CCN1C(=O)C(C)C (stereo unspecified),2,2,0,nt,-3,nt,nt
COc1ccc(NC(=O)CCN2CCCCCC2)cc1,0,11*,-2,i,-1,-3,-3
COC(=O)c1ccc(CSc2ccccc2NC(=S)Nc2cccc(SC)c2)o1,0,-2,2,nt,-2,nt,nt
COc1ccc(OC)c(S(=O)(=O)NC(=O)C2(C)CCN2C(=O)Cc2ccccc2Cl)c1 (stereo unspecified),-13,-2,-4,nt,3,nt,nt
O=C(NNC(=O)c1ccccc1)C(=O)N1CCCCC1,-6,2,-3,i,4,nt,nt
COc1ccc(Cn2c(NC(=O)c3ccccc3)nc(Cc3ccccc3)c2Cc2ccccc2)c(OC)c1,-3,-16,3,nt,-22,nt,nt
CC1(C)N([O-])C(c2ccccc2)=C[N+](=O)C1(C)C,-8,10*,1,i,9,-5,0
NC(=O)NC(=O)COC(=O)CCSc1ccccc1,-6,8,2,i,11*,-9,-4
Cc1cc(C)cc(NC(=O)C2(c3cccs3)CCOCC2)c1,1,9.8*,0,i,3,-8,-12
CC(C)(C)OC(=O)NCCCC[C@H](NC(=O)c1[nH]cnc1C(=O)Nc1ccc(CNC(=O)OC(C)(C)C)cc1)C(=O)OC(C)(C)C,14,-6,7,nt,-6,nt,nt
COc1ccc(OC)c(C=NNC(=O)c2ccccc2NS(=O)(=O)c2cccs2)c1,-215,-148,-49,nt,-179,nt,nt
O=[N+]([O-])c1cccc2ccc(/C=C/c3cccc(Br)c3)nc12,8,9,7,i,11*,0,1
O=C1/C(=C/c2cccs2)SC(=S)N1c1cccc(O)c1,8,3,-1,i,-3,nt,nt
CCCS(=O)(=O)NC(=O)C1(C)CCN(C(=O)c2cc(C)n(C(C)(C)C)n2)C1 (stereo unspecified),-5,0,-3,nt,2,nt,nt
O=C(c1cnsn1)N1CCN(c2ccccc2)CC1,2,7,3,nt,11*,-1,1
NC(=O)C1CNc2ccccc2O1 (stereo unspecified),7,11*,1,i,7,-3,-3
Cc1ccccc1CN1CCCCC(NC(=O)c2ccc(-c3ccccc3)cc2)C1=O (stereo unspecified),13,12*,3,nt,2,3,2
COCc1[nH]nc2c1C(c1ccc(C)cc1)NC2=O (stereo unspecified),-9,6,1,nt,6,nt,nt
O=C(c1ccc([N+](=O)[O-])cc1)N(Cc1ccccc1)Cc1ccccc1,10,10*,8,nt,10,0,6
CCOC(=O)C1(C)CCN1C(=O)c1cncc(Br)c1 (stereo unspecified),0,3,-1,nt,4,nt,nt
O=C1N[C@@H](Cc2ccccc2)COC(=O)[C@@H](Cc2ccc(F)cc2)C/C=C\C[C@@H]1CC(=O)N(CCO)Cc1ccccc1,14,3,4,nt,-2,nt,nt
SMILES,ADAM10 inh,PLC-gamma1 inh,ADAM17 inh,Rce1 inhib,PLC-beta3 inh,PLCgamma1 ctr,PLCbeta3 conf
O=S(=O)(C/C(=C/CO)S(=O)(=O)c1ccccc1)c1ccccc1,1,9.7*,0,i,4,-3,1
CC(O)(c1ccc(F)c(F)c1)c1nc(-c2ccoc2)cs1 (stereo unspecified),2,-7,-2,nt,-9,nt,nt
N=c1c2c(ccn1Cc1ccccc1)Oc1ccc3ccccc3c1C2c1ccccc1 (stereo unspecified),18,0,7,nt,-6,nt,nt
CC(Oc1ccccc1Cl)C(=O)Nc1ccc(S(=O)(=O)N2CCN(C)CC2)cc1 (stereo unspecified),-10,-1,-2,nt,-7,nt,nt
Cc1ccc(S(=O)(=O)N(C)CCCC(=O)N2CCOCC2)cc1,5,3,1,i,5,nt,nt
O=C(CSc1nnc(-c2ccc(Cl)cc2Cl)n1C1CCCCC1)N1CCCC1,14,11*,4,i,1,1,2
C=CC[C@@H](CC(=O)NCCO)C(=O)N[C@H](COC(=O)[C@@H](CC=C)Cc1ccc(F)cc1)Cc1c[nH]c2ccccc12,-13,1,2,nt,0,nt,nt
Cc1ccccc1NC(=O)c1cccc(C(=O)Nc2ccccc2C)c1,-1,12*,4,i,3,-1,2
CC1CN(C(=S)Nc2ccccc2C(F)(F)F)CC(C)O1 (stereo unspecified),3,2,-2,i,-5,nt,nt
Cc1ccc(/C=N/Nc2nncn2N)cc1,7,11*,2,i,2,-15,-9
COc1ccc(NC(=O)Cn2c(=O)c(C)nc3ccccc32)cc1Cl,0,1,-4,i,-8,nt,nt
CCOC(=O)N1CCN(S(=O)(=O)N2CCCC(C(=O)NCCc3ccc(OCC)c(OCC)c3)C2)CC1 (stereo unspecified),10,12*,-1,i,2,-4,-6
COCCNC(=O)C1(C)CCCN(C(=O)c2ccc(F)c(Cl)c2)C1 (stereo unspecified),-10,-2,-7,nt,-1,nt,nt
Cc1cc(/C=C(\C#N)C(=O)Nc2ccc(Cl)cc2)c(C)n1-c1ccc(N2CCOCC2)c([N+](=O)[O-])c1,5,14*,5,i,7,3,4
Cc1cccc(NC(=O)CCN2CCCC(C)C2)c1 (stereo unspecified),-5,0,-5,i,-8,nt,nt
COc1ccc(S(=O)(=O)N2CCCCC2)cc1C(=O)N1CCCC1,-6,12*,-2,i,0,-6,-2
CC(CC(=O)Nc1ccc(Br)cc1F)S(=O)(=O)c1ccc2c(c1)NC(=O)CO2 (stereo unspecified),1,12*,-4,i,-8,-6,-3
CCOC(=O)c1ccc(-c2ccc3oc(-c4ccsc4)cc(=O)c3c2)cc1F,-1,10*,6,nt,-1,-17,-14
CN1CCOc2ccc(S(=O)(=O)NCCc3ccc(Cl)cc3)cc21,13,13*,6,i,-7,4,0
O=C(NCC(c1ccccc1)c1ccccc1)[C@H](Cc1ccccc1)NC1(C(=O)NC2CCCCC2)CCCC1,2,0,-2,nt,1,nt,nt
Cc1onc(-c2ccccc2)c1C(O)c1ccc(F)cc1 (stereo unspecified),1,4,0,i,4,nt,nt
COC(=O)c1c(N)sc2c1CC(C)(C)OC2,-1,11*,-3,i,1,-8,-6

# Screens from PubChem BioAssay.
